Values joined by “and” are separate entries in the source; they are usually repeats but may differ in a detail not shown here. Equal values may be shown once. Results filed as inconclusive are left out. Active and inactive are the calls of the source. Unless noted, the call rests on the fitted dose curve; in most records, active means well fitted curve in the direction sought with a large enough effect; inconclusive means small, poorly fitted or top-dose-only effect, or another doubt; inactive means no such curve, though single readings can be large; an effect the other way counts as inactive or inconclusive.
Assays:
[1] = target: Cytochrome P450 1A2 (Homo sapiens) (UniProt P05177); assay: p450-cyp1a2 (AID 410; calls by dose curve; further: potency means the concentration at half of the fitted maximal effect;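 on activity change, negative = inhibition: -100% = full effect of reference inhibitor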)
How it was run: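 20nM CYP1A2, 100uM Luciferin-ME (=Km), 100mM KPO4; cpd 10 min RT; +NADPH regen, 60 min RT; stop/detect 20 min; luminescence. Normalized to furafylline 57 uM = full inhibition.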

[2] = target: Glucocorticoid receptor (Homo sapiens) (UniProt P04150); assay: GR-GFP Redistribution (AID 450;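 active means compounds whose dose series gives a full or clear partial fitted curve of increased nuclear translocation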; further: potency means the concentration at half of the fitted maximal effect); settings: U2OS GR-GFP nuclear translocation, laser cytometry, 2 h
[3] = target: Glucocorticoid receptor (Homo sapiens) (UniProt P04150); assay: GR-EFC Redistribution (AID 451; calls by dose curve; further: potency means the concentration at half of the fitted maximal effect); settings: CHO-K1 GR-EFC translocation, beta-gal luminescence, 2 h
How it was run: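 CHO-K1 cells expressing nuclear EA and GR-ED fragments of b-gal; compounds titrated up to 46 uM final, 2 h at 37 C. GR nuclear translocation read as complemented b-gal luminescence after 1 h RT detection.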

[4] = target: Mitogen-activated protein kinase 10 (Mus musculus) (UniProt Q61831); assay: JNK3 AlphaScreen Assay (AID 530; active means well fitted curve in either direction with a large enough effect, not every such curve was filed as active;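 further: kinase came from lysate of stimulated human HepG2 cells; signal reports phosphorylation of biotinylated GST-cJun 1-79 at Ser73 with 10 µM ATP; on the % scale 0 is the no-effect control and ±100 the full control effect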)
How it was run: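 HepG2 lysate (IL-1b/TNFa pre-activated) + biotin-GST-cJun 1-79 + anti-pSer73 cJun; cpd titration, 15 min RT; ATP 10 uM start; Tris pH 7.6, MgCl2, DTT, vanadate; beads in EDTA buffer; AlphaScreen.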

[5] = target: 3',5'-cyclic-AMP phosphodiesterase 4B (Homo sapiens) (UniProt Q07343); assay: qHTS Assay for Inhibitors of PDE-IV (AID 607; active means well fitted activation curve with a large enough effect in the main read-out, with a control signal flat, not every such curve was filed as active; further: % of control where 0% means no effect)
How it was run: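 Live HEK293 cells with a modified cyclic nucleotide-gated (CNG) channel report intracellular cAMP via membrane-potential dye fluorescence (ex 535/em 590 nm). Endogenous PDE-IV was targeted. Compounds were tested at up to 22.9 uM final; RO 20-1724 100 uM served as control.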

[6] = qHTS Assay for Lipid Storage Modulators (AID 1519; calls by dose curve); settings: Drosophila S3 cells, BODIPY lipid droplet/cell ratio, laser cytometry, cells loaded with oleic acid
How it was run: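 Cells seeded at 5,000 per well were treated with compounds over a concentration series and loaded with oleic acid (400 uM, as added). Lipid droplet fluorescence (488 nm excitation, 500-530 nm channel) was read by laser-scanning cytometry and normalized to 20 uM Triacsin C.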

[7] = target: DNA dC->dU-editing enzyme APOBEC-3G (Homo sapiens) (UniProt Q9HC16); assay: qHTS for inhibitors of Vif-A3G interactions: Validation (AID 588379); further: 0% is about no effect
How it was run: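 Yellow fluorescence (Ex 488, Em 500-530) of Vif-coexpressing HeLa A3G-eYFP cells, scanned by Acumen cytometer, reports blocked A3G degradation. Cells plated at 700/well overnight at 37 deg C before compound addition, then a further overnight compound incubation at 37 deg C.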

[8] = system: Zika virus NS2B-NS3 protease; assay: Primary screen GU AMC qHTS for Zika virus inhibitors (AID 1347154);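 further: 0% = no-inhibitor control and -100% = no-enzyme control; nearly all actives have a fitted effect of over 70% in size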
How it was run: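 Unlinked Zika NS2B hydrophilic domain–NS3 protease complex at 25 nM in 10 mM Tris-HCl pH 8.0, 0.01% Tween 20, with an AMC peptide substrate. Fluorescence change (340/450 nm) over 15 min at room temperature, normalized to controls, fitted to 4-parameter Hill.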

[9] = target: Cytochrome P450 3A4 (Homo sapiens) (UniProt P08684); assay: qHTS Assay for Inhibitors and Substrates of Cytochrome P450 3A4 (AID 884); further: on the % scale 0 is the no-effect control and ±100 the full control effect; nearly all actives have a fitted effect of over 50% in size
How it was run: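 Luminescent readout of luciferin produced by CYP3A4 (20 nM) dealkylation of Luciferin-PPXE, 25 uM (its KM). NADPH-driven reaction ran 60 min at RT after 10 min compound preincubation; data scaled to 57 uM ketoconazole as 100% inhibition.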

[10] = Primary qHTS for small molecule stabilizers of the endoplasmic reticulum resident proteome: Secreted ER Calcium Modulated Protein (SERCaMP) assay (AID 1508630); further: on the % scale 0 is the no-effect control and ±100 the full control effect
How it was run: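 The SH-SY5Y reporter protocol was run at 3 concentrations up to 38.3 uM (primary) or 11 concentrations (follow-up): 16 h compound, 100 nM thapsigargin for 4 h, then extracellular luciferase luminescence.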

[11] = target: Tyrosyl-DNA phosphodiesterase 1 (Homo sapiens) (UniProt Q9NUW8); assay: Confirmation Assay for Inhibitors of Tyrosyl-DNA Phosphodiesterase (TDP1) (AID 489007); settings: recombinant human TDP1 enzymatic activity, dose-response; further: potency means the concentration at half of the fitted maximal effect; nearly all actives have a fitted effect of over 40% in size
How it was run: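 AlphaScreen read-out: streptavidin donor and anti-FITC acceptor beads (10 ug/ml) bind intact substrate, so Tdp1 removal of tyrosine-FITC lowers signal. Enzyme 1 nM, substrate 15 nM, 5 min reaction at room temperature after 15 min compound preincubation.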

[12] = target: Cytochrome P450 2C19 (Homo sapiens) (UniProt P33261); assay: qHTS Assay for Inhibitors and Substrates of Cytochrome P450 2C19 (AID 899); further: nearly all actives have a fitted effect of over 60% in size; further: potency means the concentration at half of the fitted maximal effect
How it was run: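 5 nM human CYP2C19 with 10uM Luciferin-H EGE (at KM) in 50mM KPO4, compound preincubated 10 min at 37C, then NADPH regeneration for 60 min at 37C. Luciferin read by luminescence after detection reagent; normalized to 57uM ketoconazole as full inhibition.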

[13] = target: Ubiquitin carboxyl-terminal hydrolase 1 (Homo sapiens) (UniProt O94782); assay: Inhibitors of USP1/UAF1: Pilot qHTS (AID 504865);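 further: rhodamine fluorescence freed from ubiquitin-rhodamine substrate followed over time; top concentration of the series differs between compounds; on the % scale 0 is the no-effect control and ±100 the full control effect; nearly all actives have a fitted effect of over 35% in size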
How it was run: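 1nM USP1/UAF1 + cpd, 15 min RT; start w/ Ub-Rho 150nM final; kinetic FL 480/540 nm, 6 reads q60 s. Buffer 50mM HEPES pH 7.8, 0.5mM EDTA, 1mM TCEP, 0.01% Tween-20, 0.1 mg/ml BSA.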

[14] = target: Cytochrome P450 2D6 (Homo sapiens) (UniProt P10635); assay: qHTS Assay for Inhibitors and Substrates of Cytochrome P450 2D6 (AID 891); further: potency means the concentration at half of the fitted maximal effect; nearly all actives have a fitted effect of over 60% in size
How it was run: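 Luminescent read-out of luciferin formed by 5 nM human CYP2D6 demethylating 30 uM Luciferin-ME EGE (Km level) over 60 min at room temperature after NADPH regeneration addition. Data normalized to full inhibition by 1.43 uM quinidine.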

[15] = AP1 Signaling Pathway (AID 357; active means well fitted curve in either direction with a large enough effect, not every such curve was filed as active;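 further: ME-180 reporter cells stimulated with EGF at its EC50 level; on the % scale 0 is the no-effect control and ±100 the full control effect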); settings: ME-180 AP-1-bla reporter, EGF-induced, beta-lactamase ratio, 5 h
How it was run: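 Beta-lactamase reporter under AP-1 response element, ME-180 background. Stimulus: EC50 EGF. Compound exposure 5 h, 37 °C. Detection: CCF4, 2.5 h RT, 460/530 nm. Values: AC50 from titration.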

[16] = Stat Signaling Pathway (AID 446; active means well fitted curve in either direction with a large enough effect, not every such curve was filed as active;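 further: ME-180 cervical cancer cells given 40 pM IL-6 alongside compound; SIE-controlled beta-lactamase reporter measured as 460/530 nm FRET emission ratio; on the % scale 0 is the no-effect control and ±100 the full control effect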); settings: ME-180 (cervical carcinoma) SIE beta-lactamase reporter, IL-6 stimulated, 5 h
How it was run: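 Overnight-plated ME-180 cells bearing a STAT Inducible Element beta-lactamase reporter; 5 h co-exposure to compound and 40 pM IL-6; values normalized to 300 pM IL-6 and 125 nM JAK inhibitor controls.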

[17] = target: Guanine nucleotide-binding protein G(i) subunit alpha-1 (Homo sapiens) (UniProt P63096); assay: qHTS Assay for Inhibitors of RGS12 GoLoco Motif Activity (Green Fluorophore) (AID 879);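 further: 0% = labeled peptide with Gαi1 and full inhibition = labeled peptide alone without protein; negative values mean loss of peptide binding seen as reduced polarization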
How it was run: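 A drop in FITC polarization marked displacement of the FITC-tagged RGS12 GoLoco peptide (10 nM) from Gαi1 (50 nM). Compounds were incubated 10 min at room temperature in Tris pH 7.5 buffer containing 150 mM NaCl, 0.1 mM GDP and 0.05% NP40; unlabeled peptide titration served as control.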

[18] = target: Pyruvate kinase PKM (Homo sapiens) (UniProt P14618); assay: qHTS Assay for Activators of Human Muscle Pyruvate Kinase (AID 954; active means well fitted curve in the direction sought with a large enough effect, not every such curve was filed as active;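 further: 0% = uninhibited enzyme and -100% = no enzyme or full thiadiazolimine inhibition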)
How it was run: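 Screening used highly purified human pyruvate kinase M2 under submaximal activity, with PEP at its Km and ADP below Km. After an hour at room temperature, ATP was read by luciferase luminescence.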

[19] = target: Alpha-galactosidase A (Homo sapiens) (UniProt P06280); assay: Counterscreen for Glucocerebrosidase Inhibitors: qHTS Assay for Human alpha-Galactosidase at pH 4.5 (AID 992); further: 0% is about no effect
How it was run: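 Each compound is preincubated briefly with 2 nM enzyme before substrate addition (80 uM); plates then sit 20 min at ambient temperature, are quenched with 1M NaOH/1M glycine, and read fluorometrically.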

[20] = target: alpha-glucosidase (Oryza sativa, rice) (UniProt Q653V4); assay: Counterscreen for Glucocerebrosidase Inhibitors: qHTS Assay for Rice alpha-Glucosidase at pH 5.0 (AID 997);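 further: 0% = full activity with enzyme and -100% = basal without enzyme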
How it was run: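 Endpoint fluorogenic assay at pH 5.0: compounds (0.7 nM to 77 uM) titrated against 4 nM rice enzyme and 400 uM 4-MU-alpha-glucoside for 20 min at room temperature; NaOH/glycine stop, read ex 365/em 440 nm, Hill-fitted AC50.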

[21] = target: Cytochrome P450 3A4 (Homo sapiens) (UniProt P08684); assay: qHTS Assay for Activators of Cytochrome P450 3A4 (AID 885); further: nearly all actives have a fitted effect of over 65% in size
How it was run: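 Using 20nM recombinant human CYP3A4 in potassium phosphate (200mM), substrate Luciferin-PPXE at 25uM, luminescent luciferin detection followed a 60-min RT NADPH reaction; data scaled to 57 uM ketoconazole.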

[22] = measured here: cell count channel max response
[23] = measured here: lipid channel max response

Glucocorticoid receptor (Homo sapiens), sequence (P04150 whole entry, looked up, the tested form may be a part): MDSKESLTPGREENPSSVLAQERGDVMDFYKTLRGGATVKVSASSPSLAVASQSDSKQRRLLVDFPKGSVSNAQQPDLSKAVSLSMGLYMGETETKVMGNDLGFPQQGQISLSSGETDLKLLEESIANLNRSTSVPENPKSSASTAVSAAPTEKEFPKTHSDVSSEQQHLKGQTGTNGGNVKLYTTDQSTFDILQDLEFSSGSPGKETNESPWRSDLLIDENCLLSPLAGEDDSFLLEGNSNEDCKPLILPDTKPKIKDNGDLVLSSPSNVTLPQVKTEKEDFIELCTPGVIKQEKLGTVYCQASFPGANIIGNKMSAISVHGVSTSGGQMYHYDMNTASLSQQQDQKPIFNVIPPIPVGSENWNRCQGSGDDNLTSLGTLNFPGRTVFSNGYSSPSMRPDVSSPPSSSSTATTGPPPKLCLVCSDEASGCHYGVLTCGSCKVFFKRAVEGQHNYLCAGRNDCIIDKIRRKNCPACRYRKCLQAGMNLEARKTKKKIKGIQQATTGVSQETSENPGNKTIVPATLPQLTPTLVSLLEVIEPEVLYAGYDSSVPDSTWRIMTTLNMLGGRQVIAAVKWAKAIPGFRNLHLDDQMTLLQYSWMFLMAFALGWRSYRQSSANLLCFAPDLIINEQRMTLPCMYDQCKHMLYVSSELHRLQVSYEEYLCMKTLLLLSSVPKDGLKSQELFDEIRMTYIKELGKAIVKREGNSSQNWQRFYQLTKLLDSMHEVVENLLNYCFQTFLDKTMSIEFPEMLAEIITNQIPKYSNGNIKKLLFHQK
Cytochrome P450 1A2 (Homo sapiens), sequence (P05177 whole entry, looked up): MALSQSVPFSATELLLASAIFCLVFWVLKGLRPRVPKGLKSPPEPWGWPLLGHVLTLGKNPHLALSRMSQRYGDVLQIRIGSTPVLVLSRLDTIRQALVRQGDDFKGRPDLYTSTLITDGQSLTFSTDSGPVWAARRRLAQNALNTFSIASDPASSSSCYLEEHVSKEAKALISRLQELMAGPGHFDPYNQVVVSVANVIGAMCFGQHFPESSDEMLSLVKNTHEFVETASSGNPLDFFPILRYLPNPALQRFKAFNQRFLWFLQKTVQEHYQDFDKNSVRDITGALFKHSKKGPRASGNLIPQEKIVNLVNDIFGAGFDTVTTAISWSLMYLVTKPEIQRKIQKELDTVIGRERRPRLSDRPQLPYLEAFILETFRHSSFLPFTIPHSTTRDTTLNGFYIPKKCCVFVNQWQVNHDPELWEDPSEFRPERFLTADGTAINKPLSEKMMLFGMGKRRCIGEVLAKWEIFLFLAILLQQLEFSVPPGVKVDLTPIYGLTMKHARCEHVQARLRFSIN
Cytochrome P450 2C19 (Homo sapiens), sequence (P33261 whole entry, looked up): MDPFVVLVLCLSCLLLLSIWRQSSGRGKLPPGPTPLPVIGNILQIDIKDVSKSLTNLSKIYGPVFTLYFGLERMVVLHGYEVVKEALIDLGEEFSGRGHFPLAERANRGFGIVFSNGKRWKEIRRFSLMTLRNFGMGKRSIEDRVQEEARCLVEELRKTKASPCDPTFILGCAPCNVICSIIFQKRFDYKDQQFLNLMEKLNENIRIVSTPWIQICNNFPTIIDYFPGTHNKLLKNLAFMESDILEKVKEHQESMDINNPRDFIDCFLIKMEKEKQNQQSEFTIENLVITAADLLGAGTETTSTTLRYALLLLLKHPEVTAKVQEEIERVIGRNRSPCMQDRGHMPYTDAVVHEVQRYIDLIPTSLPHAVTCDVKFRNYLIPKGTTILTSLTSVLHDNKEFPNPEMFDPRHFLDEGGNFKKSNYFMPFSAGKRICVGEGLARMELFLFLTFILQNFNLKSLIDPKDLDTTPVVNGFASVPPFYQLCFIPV
Cytochrome P450 3A4 (Homo sapiens), sequence (P08684 whole entry, looked up): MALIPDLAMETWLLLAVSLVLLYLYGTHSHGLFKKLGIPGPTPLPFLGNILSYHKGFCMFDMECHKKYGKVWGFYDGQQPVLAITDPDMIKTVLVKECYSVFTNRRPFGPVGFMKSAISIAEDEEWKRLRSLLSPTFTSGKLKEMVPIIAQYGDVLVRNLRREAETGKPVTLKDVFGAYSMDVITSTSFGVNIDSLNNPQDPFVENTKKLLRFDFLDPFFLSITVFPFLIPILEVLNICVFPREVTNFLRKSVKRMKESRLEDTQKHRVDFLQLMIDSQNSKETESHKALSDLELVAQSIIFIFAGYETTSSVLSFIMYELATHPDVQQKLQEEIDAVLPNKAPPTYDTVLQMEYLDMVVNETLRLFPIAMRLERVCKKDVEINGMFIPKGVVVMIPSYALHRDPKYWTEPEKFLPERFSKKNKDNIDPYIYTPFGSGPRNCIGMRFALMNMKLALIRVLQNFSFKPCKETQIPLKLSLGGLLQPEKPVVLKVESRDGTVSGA
Ubiquitin carboxyl-terminal hydrolase 1 (Homo sapiens), sequence (O94782 whole entry, looked up): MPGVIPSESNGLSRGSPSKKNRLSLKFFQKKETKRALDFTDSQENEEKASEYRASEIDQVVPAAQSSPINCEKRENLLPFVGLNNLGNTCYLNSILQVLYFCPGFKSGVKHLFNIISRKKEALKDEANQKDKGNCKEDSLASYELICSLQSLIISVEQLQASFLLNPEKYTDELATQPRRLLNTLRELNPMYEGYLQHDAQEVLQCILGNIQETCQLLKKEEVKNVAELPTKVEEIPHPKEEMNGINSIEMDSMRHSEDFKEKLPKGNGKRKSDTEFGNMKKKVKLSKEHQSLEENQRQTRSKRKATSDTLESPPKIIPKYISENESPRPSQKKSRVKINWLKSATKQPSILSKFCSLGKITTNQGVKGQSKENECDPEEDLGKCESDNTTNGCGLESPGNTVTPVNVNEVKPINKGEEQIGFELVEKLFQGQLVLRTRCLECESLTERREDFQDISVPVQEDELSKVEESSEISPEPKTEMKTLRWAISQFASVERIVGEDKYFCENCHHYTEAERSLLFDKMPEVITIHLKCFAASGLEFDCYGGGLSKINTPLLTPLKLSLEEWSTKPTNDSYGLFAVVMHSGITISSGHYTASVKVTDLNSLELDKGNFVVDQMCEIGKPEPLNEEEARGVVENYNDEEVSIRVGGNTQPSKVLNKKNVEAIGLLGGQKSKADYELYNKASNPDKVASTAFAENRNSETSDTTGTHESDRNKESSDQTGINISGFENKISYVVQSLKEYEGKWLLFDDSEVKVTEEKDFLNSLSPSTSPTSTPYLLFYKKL
3',5'-cyclic-AMP phosphodiesterase 4B (Homo sapiens), sequence (Q07343 whole entry, looked up): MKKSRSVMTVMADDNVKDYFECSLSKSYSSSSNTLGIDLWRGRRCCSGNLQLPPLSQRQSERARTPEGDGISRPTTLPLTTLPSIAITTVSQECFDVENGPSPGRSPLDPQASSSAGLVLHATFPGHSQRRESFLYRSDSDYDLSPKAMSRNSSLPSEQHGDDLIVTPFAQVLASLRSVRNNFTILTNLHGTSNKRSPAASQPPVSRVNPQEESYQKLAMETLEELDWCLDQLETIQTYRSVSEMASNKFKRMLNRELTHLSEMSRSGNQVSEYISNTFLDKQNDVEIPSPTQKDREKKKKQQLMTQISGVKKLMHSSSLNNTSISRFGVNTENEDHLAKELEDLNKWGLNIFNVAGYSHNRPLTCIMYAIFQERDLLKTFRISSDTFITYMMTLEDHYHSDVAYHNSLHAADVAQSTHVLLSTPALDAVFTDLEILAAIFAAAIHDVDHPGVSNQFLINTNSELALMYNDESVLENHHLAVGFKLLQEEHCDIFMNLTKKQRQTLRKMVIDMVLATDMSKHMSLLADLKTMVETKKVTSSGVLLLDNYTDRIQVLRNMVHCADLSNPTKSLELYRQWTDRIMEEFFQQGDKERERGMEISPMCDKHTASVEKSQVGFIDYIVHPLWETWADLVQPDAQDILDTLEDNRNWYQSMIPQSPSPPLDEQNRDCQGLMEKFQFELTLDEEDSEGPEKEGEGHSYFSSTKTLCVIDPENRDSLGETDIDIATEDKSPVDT
DNA dC->dU-editing enzyme APOBEC-3G (Homo sapiens), sequence (Q9HC16 whole entry, looked up): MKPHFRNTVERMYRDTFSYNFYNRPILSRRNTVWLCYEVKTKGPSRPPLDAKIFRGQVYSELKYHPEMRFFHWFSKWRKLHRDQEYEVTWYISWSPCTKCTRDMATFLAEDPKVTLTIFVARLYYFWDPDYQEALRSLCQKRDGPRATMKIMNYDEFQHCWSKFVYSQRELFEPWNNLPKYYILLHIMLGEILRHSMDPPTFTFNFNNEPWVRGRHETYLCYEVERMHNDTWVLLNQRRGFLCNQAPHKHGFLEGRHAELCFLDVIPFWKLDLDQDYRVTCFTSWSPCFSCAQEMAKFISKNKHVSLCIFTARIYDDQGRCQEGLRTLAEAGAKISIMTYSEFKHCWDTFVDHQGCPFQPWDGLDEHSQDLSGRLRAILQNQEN
Cytochrome P450 2D6 (Homo sapiens), sequence (P10635 whole entry, looked up): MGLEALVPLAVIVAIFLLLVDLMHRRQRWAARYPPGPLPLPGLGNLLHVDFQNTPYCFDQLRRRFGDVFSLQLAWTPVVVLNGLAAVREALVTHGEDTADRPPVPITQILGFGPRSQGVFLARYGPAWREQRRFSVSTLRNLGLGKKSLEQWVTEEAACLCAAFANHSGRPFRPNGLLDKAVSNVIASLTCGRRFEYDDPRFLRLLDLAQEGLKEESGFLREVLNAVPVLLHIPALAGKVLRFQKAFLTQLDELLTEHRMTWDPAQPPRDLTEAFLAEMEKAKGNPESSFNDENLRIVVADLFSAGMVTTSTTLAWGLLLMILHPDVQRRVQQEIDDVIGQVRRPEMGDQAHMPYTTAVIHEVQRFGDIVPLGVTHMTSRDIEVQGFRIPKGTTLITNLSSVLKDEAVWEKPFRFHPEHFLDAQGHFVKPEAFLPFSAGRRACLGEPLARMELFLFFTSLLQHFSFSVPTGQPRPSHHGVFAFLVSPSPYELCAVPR

CS(=O)(=O)Nc1c(O)ccc2c1CCC[C@H]2C1=NCCN1
-17.3%: max response [6, 23]
-12.4%: max response [6, 22]
inactive: Potency [1] | Potency [2] > 46 µM | Potency [3] > 46 µM | Potency [4] | Potency [5] | activity change, negative = inhibition ([6]; at 57.5 µM (top of the series)) -4.88% | Potency [7] | Potency [8]

CC(=O)N(O)[C@@H]1c2cc(C#N)ccc2OC(C)(C)[C@H]1O
inactive: Potency [9] | Potency [8] | Potency [10]

Cc1nc(N=Nc2cc(S(=O)(=O)O)ccc2S(=O)(=O)O)c(COP(=O)(O)O)c(C=O)c1O
active: Potency [11] 1 µM
-2.46%: max response [6, 22]
-2.68%: max response [6, 23]
inactive: Potency [1] | Potency [2] > 46 µM | Potency [3] > 46 µM | Potency [4] | Potency [5] | activity change, negative = inhibition ([6]; at 57.5 µM (top of the series)) -1.5% | Potency [7] | Potency [8]

CCNCCCNCCCNCCCNCC
inactive: Potency [1] | Potency [2] > 46 µM | Potency [3] > 46 µM | Potency [4] | Potency [5] | Potency [12] | activity change, negative = inhibition ([6]; at 57.5 µM (top of the series)) -4.07% | Potency [13] | Potency [7] | Potency [8]
-26.1%: max response [6, 22]
-12.2%: max response [6, 23]

CCOC(=O)[C@H](N)/C=C(\C)CP(=O)(O)O
1.46%: max response [6, 22]
-0.232%: max response [6, 23]
inactive: Potency [1] | Potency [3] > 46 µM | Potency [4] | Potency [5] | activity change, negative = inhibition ([6]; at 57.5 µM (top of the series)) -3.23% | Potency [13] | Potency [7] | Potency [8]
active: Potency [14] 2 µM

Fc1ccc(C(c2ccc(F)cc2)N2CCN(C/C=C\c3ccccc3)CC2)cc1
active: Potency [1] 15.8 µM
-22.1%: max response [6, 23]
inactive: activity change, negative = inhibition ([15]; at 17.2 µM (top of the series)) -7.16% | activity change, negative = inhibition ([15]; at 38 µM (top of the series)) 2.24% | activity, negative = inhibition ([16]; at 17.2 µM (top of the series)) 10.1% | activity, negative = inhibition ([16]; at 38 µM (top of the series)) -6.11% | Potency [2] > 46 µM and > 20.6 µM | Potency [3] > 46 µM and > 20.6 µM | Potency [4] | Potency [5] | outcome [17] | Potency [9] | Potency [12] | outcome [18] | outcome [19] | outcome [20] | activity change, negative = inhibition ([6]; at 25.7 µM (top of the series)) -8.39% | Potency [8]
-13.5%: max response [6, 22]

CCCN(CCC)C[C@@H]1CCCCN1CCNC(=O)N1c2ccccc2C(=O)Nc2cccnc21
inactive: Potency [2] > 46 µM | Potency [3] > 46 µM | Potency [4] | Potency [21] | activity change, negative = inhibition ([6]; at 57.5 µM (top of the series)) -0.0589% | Potency [13] | Potency [7] | Potency [8]
-7.53%: max response [6, 23]
-8.98%: max response [6, 22]
active: Potency [1] 25.1 µM | Potency [14] 2.51 µM | Potency [12] 7.94 µM

CCCCCCCCCCCC(=O)O[C@H](CC(=O)O)C[N+](C)(C)C
-5.13%: max response [6, 22]
-11.1%: max response [6, 23]
inactive: Potency [1] | Potency [2] > 46 µM | Potency [3] > 46 µM | Potency [4] | Potency [5] | activity change, negative = inhibition ([6]; at 57.5 µM (top of the series)) -2.15% | Potency [13] | Potency [7] | Potency [8]

Source: PubChem BioAssay (NCATS)
